Measurements as given in PubChem BioAssay (NCI).
The panel holds about 83,000 compounds, 20% with a hit somewhere; the sample as a whole holds those more often.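 48-hour exposure, single concentration, 96-well plates; percent growth endpoint where 0 means no net growth. Active: below 10.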 Calls of active or inactive are those of the source.

Columns and labels:
Test in all cases: NCI-60 one-dose screen, 48 h (100 = growth as untreated, 0 = no growth, -100 = all killed)
NCI-H322M lung = details: 10 µM unless noted
NCI-H522 lung = details: 10 µM unless noted
SNB-19 CNS = details: 10 µM unless noted
U251 CNS = details: 10 µM unless noted
SK-MEL-5 melanoma = details: 10 µM unless noted
EKVX NSCLC = details: 10 µM unless noted
SN12C renal = details: 10 µM unless noted
TK-10 renal = details: 10 µM unless noted
ACHN renal = details: 10 µM unless noted
CCRF-CEM leukemia = details: 10 µM unless noted
SR leukemia = details: 10 µM
IGROV1 ovarian = details: 10 µM
HS 578T breast = details: 10 µM unless noted
T-47D breast = details: 10 µM unless noted
MDA-MB-435 melanoma = details: 10 µM unless noted
HCT-116 colon = details: 10 µM unless noted
COLO 205 colon = details: 10 µM
SK-MEL-2 melanoma = details: 10 µM unless noted

Measured: growth

CC(=O)C1CCC2C3CC=C4CC(OC(=O)Cc5ccc(N(CCCl)CCCl)cc5)CCC4(C)C3CCC12C (configuration not stated)
inactive: NCI-H322M lung 119% | NCI-H522 lung 80% | SNB-19 CNS 93.4% | U251 CNS 106% | SK-MEL-5 melanoma 94.5% | EKVX NSCLC 83.1% | SN12C renal 96.6% | TK-10 renal 113% | ACHN renal 100% | CCRF-CEM leukemia 64.5% | SR leukemia 52.7% | IGROV1 ovarian 97.3% | HS 578T breast 126% | T-47D breast 105% | MDA-MB-435 melanoma 111% | HCT-116 colon 93.7%

O=C1NC(=O)C(O)(C2(O)C(=O)NC(=O)NC2=O)C(=O)N1
inactive: NCI-H322M lung 132% | NCI-H522 lung 94.3% | COLO 205 colon 79.9% | SNB-19 CNS 96.1% | U251 CNS 99.9% | SK-MEL-5 melanoma 86.7% | SK-MEL-2 melanoma 77.5% | EKVX NSCLC 110% | SN12C renal 92.3% | TK-10 renal 118% | ACHN renal 104% | CCRF-CEM leukemia 70.1% | SR leukemia 95.1% | HS 578T breast 99% | T-47D breast 101% | MDA-MB-435 melanoma 108% | HCT-116 colon 97%

O=C(Nc1ccc(S(=O)(=O)F)cc1)Oc1ccccc1
inactive: NCI-H322M lung 94.8% | COLO 205 colon 110% | SNB-19 CNS 97.6% | U251 CNS 96.8% | SK-MEL-2 melanoma 107% | SN12C renal 104% | SR leukemia 99.9% | IGROV1 ovarian 99.1% | T-47D breast 95.9% | MDA-MB-435 melanoma 99.9% | HCT-116 colon 116%

CC(C)[C@]12O[C@H]1[C@@H]1O[C@]13[C@]1(O[C@H]1C[C@H]1C4=C(CC[C@@]13C)C(=O)OC4)[C@@H]2OC(=O)OC(C)(C)C
active: NCI-H322M lung 3.68% | NCI-H522 lung -34.3% | SK-MEL-2 melanoma -55.3% | EKVX NSCLC -22.4% | TK-10 renal 5.21% | ACHN renal 9.88% | SR leukemia 3.66% | IGROV1 ovarian -5.58% | HS 578T breast -6.44% | HCT-116 colon 4.76%
inactive: SNB-19 CNS 16.5% | U251 CNS 15.5% | SN12C renal 20% | CCRF-CEM leukemia 13.4% | T-47D breast 23.8%

CC1(C)N=C(N)N=C(N)N1c1ccc(OCCCCNC(=O)c2ccc(S(=O)(=O)F)cc2)c(Cl)c1
inactive: NCI-H322M lung 55.5% | COLO 205 colon 61.7% | SNB-19 CNS 103% | U251 CNS 57.2% | SK-MEL-5 melanoma 51.4% | SK-MEL-2 melanoma 82.4% | SN12C renal 44.7% | ACHN renal 96.9% | CCRF-CEM leukemia 31% | SR leukemia 34.8% | IGROV1 ovarian 33.7% | T-47D breast 104% | MDA-MB-435 melanoma 30.6% | HCT-116 colon 25.6%

FC(F)=C(F)c1ccccc1
inactive: NCI-H322M lung 104% | COLO 205 colon 104% | SNB-19 CNS 103% | U251 CNS 103% | SK-MEL-5 melanoma 105% | SK-MEL-2 melanoma 98.5% | SN12C renal 112% | TK-10 renal 89.7% | SR leukemia 80.4% | IGROV1 ovarian 99% | T-47D breast 80.5% | MDA-MB-435 melanoma 104% | HCT-116 colon 103%

Cc1ccc(C[As+](c2ccccc2)(c2ccccc2)c2ccccc2)cc1
inactive: NCI-H322M lung 18.6% | SNB-19 CNS 17.2% | U251 CNS 10.9% | TK-10 renal 16.9% | ACHN renal 49% | CCRF-CEM leukemia 16.3% | HS 578T breast 21%
active: NCI-H522 lung -22% | SK-MEL-2 melanoma -16.9% | SN12C renal 3.83% | IGROV1 ovarian 9.49% | T-47D breast -3.86% | MDA-MB-435 melanoma -10.3%

CC(N)Cc1ccc(O)cc1 (configuration not stated)
inactive: NCI-H322M lung 95.5% | NCI-H522 lung 105% | SNB-19 CNS 114% | SK-MEL-5 melanoma 103% | EKVX NSCLC 107% | SN12C renal 105% | TK-10 renal 98.3% | ACHN renal 108% | CCRF-CEM leukemia 93.9% | SR leukemia 55.4% | IGROV1 ovarian 111% | HS 578T breast 103% | T-47D breast 98.3% | MDA-MB-435 melanoma 106% | HCT-116 colon 100%

C[As](=O)(O)c1ccc(C(=O)O)cc1
inactive: NCI-H322M lung 115% | COLO 205 colon 115% | U251 CNS 89.5% | SK-MEL-5 melanoma 108% | SK-MEL-2 melanoma 99.9% | SN12C renal 107% | TK-10 renal 107% | ACHN renal 114% | SR leukemia 118% | IGROV1 ovarian 120% | HS 578T breast 113% | T-47D breast 110% | MDA-MB-435 melanoma 98.4% | HCT-116 colon 110%

C[C@@H]1O[C@@H](O[C@H]2CC[C@@]3(C)[C@H](CCC4[C@@H]3C(O)C[C@]3(C)[C@@H](c5ccc(=O)oc5)CC[C@]43O)C2)[C@H](O)[C@H](O)[C@H]1O (some centres not stated)
active: NCI-H322M lung -73.9% | NCI-H522 lung -87% | U251 CNS -97.9% | SK-MEL-5 melanoma -99.6% | EKVX NSCLC -58.3% | SN12C renal -25.3% | TK-10 renal -97% | ACHN renal -81.7% | IGROV1 ovarian -62.9% | HS 578T breast -9.52% | MDA-MB-435 melanoma -76.2%

Cc1cc(N(CCCl)CCCl)ccc1C=Nc1ccc2ccccc2c1
inactive: NCI-H322M lung 103% | COLO 205 colon 87.4% | SNB-19 CNS 84.7% | U251 CNS 63% | SK-MEL-5 melanoma 74.6% | SK-MEL-2 melanoma 145% | SN12C renal 49.7% | SR leukemia 46.2% | IGROV1 ovarian 63% | MDA-MB-435 melanoma 90.6% | HCT-116 colon 79.9%

CCC(CC)(c1ccccc1)C(OC(N)=O)c1ccccc1 (configuration not stated)
inactive: NCI-H322M lung 85% | NCI-H522 lung 78.6% | SNB-19 CNS 88.1% | U251 CNS 82.1% | SK-MEL-5 melanoma 89.5% | SK-MEL-2 melanoma 79.2% | SN12C renal 81.8% | ACHN renal 87.4% | CCRF-CEM leukemia 88.9% | SR leukemia 72.8% | IGROV1 ovarian 73.4% | HS 578T breast 88.2% | MDA-MB-435 melanoma 50.6% | HCT-116 colon 62.4%

CC1(C)N=C(N)N=C(N)N1c1ccc(CCCCc2ccc(S(=O)(=O)F)cc2)cc1
inactive: NCI-H322M lung 31.2% | COLO 205 colon 41.9% | SNB-19 CNS 42% | U251 CNS 16.7% | SK-MEL-5 melanoma 19.3% | SK-MEL-2 melanoma 56.1% | SN12C renal 26.8% | TK-10 renal 14.1% | ACHN renal 39.2% | SR leukemia 38% | IGROV1 ovarian 30.2% | T-47D breast 16.6% | HCT-116 colon 12.6%

CCN(CC)c1ccc(C=C2C(=O)NC(=S)NC2=O)cc1
active: SR leukemia -50.8%
inactive: NCI-H322M lung 104% | NCI-H522 lung 86.5% | SNB-19 CNS 88.9% | U251 CNS 77% | SK-MEL-5 melanoma 93.4% | SK-MEL-2 melanoma 98.1% | EKVX NSCLC 99.5% | SN12C renal 91.8% | TK-10 renal 108% | ACHN renal 95.7% | CCRF-CEM leukemia 38.9% | IGROV1 ovarian 100% | HS 578T breast 88.6% | T-47D breast 78% | MDA-MB-435 melanoma 98.1% | HCT-116 colon 93.9%

C=CC(=O)NC(O)C(Cl)(Cl)Cl (configuration not stated)
inactive: NCI-H322M lung 85% | COLO 205 colon 111% | SNB-19 CNS 105% | U251 CNS 102% | SK-MEL-5 melanoma 119% | SK-MEL-2 melanoma 84.3% | SN12C renal 109% | TK-10 renal 95.9% | ACHN renal 99.6% | SR leukemia 90.8% | IGROV1 ovarian 98.1% | HS 578T breast 120% | T-47D breast 93.4% | MDA-MB-435 melanoma 105% | HCT-116 colon 101%

OB([O][Hg][c]1ccccc1)[O][Hg][c]1ccccc1
active: NCI-H322M lung -22.4% | COLO 205 colon -100% | SNB-19 CNS 5.87% | U251 CNS -82.4% | SK-MEL-5 melanoma -96.7% | SK-MEL-2 melanoma -74.9% | SN12C renal -99.6% | TK-10 renal -94.5% | ACHN renal -95.6% | SR leukemia -15.2% | IGROV1 ovarian -54.3% | HS 578T breast -5.59% | T-47D breast -42.4% | MDA-MB-435 melanoma -84% | HCT-116 colon -68.4%

O=[N+]([O-])c1ccc(F)c([N+](=O)[O-])c1F
active: SR leukemia 8.94%
inactive: NCI-H322M lung 91.7% | NCI-H522 lung 95.3% | SNB-19 CNS 115% | U251 CNS 101% | SK-MEL-5 melanoma 103% | SK-MEL-2 melanoma 93.7% | EKVX NSCLC 100% | SN12C renal 103% | TK-10 renal 99.9% | ACHN renal 113% | CCRF-CEM leukemia 61.7% | IGROV1 ovarian 105% | HS 578T breast 103% | T-47D breast 96.6% | MDA-MB-435 melanoma 103%

C=CCN1C(=O)C(CC)(CCC(C)C)C(=O)NC1=S (configuration not stated)
inactive: NCI-H322M lung 106% | COLO 205 colon 108% | SNB-19 CNS 100% | SK-MEL-2 melanoma 117% | SN12C renal 101% | TK-10 renal 115% | CCRF-CEM leukemia 86.3% | SR leukemia 103% | IGROV1 ovarian 108% | MDA-MB-435 melanoma 101% | HCT-116 colon 105%

O=C(O)c1nn(Cc2ccc(Cl)cc2)c2ccccc12
inactive: NCI-H322M lung 127% | NCI-H522 lung 96.8% | SNB-19 CNS 96.7% | U251 CNS 100% | SK-MEL-5 melanoma 97.2% | SN12C renal 93.7% | TK-10 renal 123% | ACHN renal 117% | CCRF-CEM leukemia 98.7% | SR leukemia 97.3% | IGROV1 ovarian 122% | HS 578T breast 105% | T-47D breast 104% | MDA-MB-435 melanoma 116% | HCT-116 colon 103%

CC(/C=N/N=C(N)N)=N\N=C(N)N
inactive: NCI-H322M lung 10% | NCI-H522 lung 61.5% | COLO 205 colon 55.4% | SNB-19 CNS 78.1% | U251 CNS 77.8% | SK-MEL-5 melanoma 137% | EKVX NSCLC 89.8% | SN12C renal 74.2% | TK-10 renal 62% | CCRF-CEM leukemia 53% | SR leukemia 70.1% | HS 578T breast 69.3% | T-47D breast 40.8% | MDA-MB-435 melanoma 89.2% | HCT-116 colon 49%
active: SK-MEL-2 melanoma -5.97%

Nc1nc(N)c(-c2ccc(Cl)c(Cl)c2)c(/C=C/c2ccc(S(=O)(=O)F)cc2)n1
inactive: NCI-H322M lung 89.8% | COLO 205 colon 98.1% | SNB-19 CNS 102% | U251 CNS 89.1% | SK-MEL-5 melanoma 84.6% | SK-MEL-2 melanoma 86.3% | SN12C renal 93.1% | ACHN renal 67.8% | SR leukemia 76.3% | IGROV1 ovarian 89.3% | T-47D breast 96.1% | HCT-116 colon 77.7%

COc1ccc(-c2ccc(OC)c(OC)c2OC)cc1
active: COLO 205 colon -13.5% | MDA-MB-435 melanoma -24%
inactive: NCI-H322M lung 36% | U251 CNS 22.9% | SK-MEL-5 melanoma 15.3% | EKVX NSCLC 52.4% | SN12C renal 42.3% | TK-10 renal 16.2% | CCRF-CEM leukemia 10.1% | SR leukemia 16.9% | IGROV1 ovarian 37.1% | T-47D breast 27% | HCT-116 colon 15.3%
